“And” between values parts separate entries of the source, which are not always exact repeats. Identical values can stand only once. Records with an inconclusive call do not appear. Where a structure was tested more than once in an assay, its records may differ in their call. The source made the active and inactive calls. Calls come from the whole dose curve; as a rule, active = well fitted curve in the direction sought with a large enough effect; inconclusive = small, poorly fitted or top-dose-only effect, or another doubt; inactive = no such curve, though single readings can be large; an effect the other way counts as inactive or inconclusive.
Assays:
CRL-7250 = normal cell line; test: Cytotoxic Profiling of Annotated Libraries Using Quantitative High-Throughput Screening (AID 1296008); settings: Five cell lines viability, CellTiter-Glo ATP luminescence, 48-72 h; max response: stronger effect = lower value; note: nearly all actives have a fitted effect of over 60% in size; note: potency is the fitted concentration of half-maximal effect
Method in brief: (§1)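 Cytotoxicity was measured as CellTiter-Glo ATP luminescence, read after 10 min at room temperature. Compound treatment of the cells lasted 48 or 72 hr at 37 degrees Celsius in a qHTS format.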

HEK293 = test: as above; settings: Five cell lines viability, CellTiter-Glo ATP luminescence, 48-72 h; max response: stronger effect = lower value
Method in brief: as §1

HaCat [1] = test: as above; settings: Five cell lines viability, CellTiter-Glo ATP luminescence, 48-72 h; max response: stronger effect = lower value
Method in brief: as §1

KB-3-1 = test: as above; settings: Five cell lines viability, CellTiter-Glo ATP luminescence, 48-72 h; max response: stronger effect = lower value
Method in brief: as §1

NIH3T3 [2] = test: as above; settings: Five cell lines viability, CellTiter-Glo ATP luminescence, 48-72 h; max response: stronger effect = lower value
Method in brief: as §1

MCC-13 = test: qHTS assay to identify novel small-molecules to repurpose for Merkel cell carcinoma treatment (AID 1296009); settings: MCC and control cell lines, CellTiter-Glo viability, 72 h; series mostly up to 46 µM; note: nearly all actives have a fitted effect of over 60% in size; note: potency is the fitted concentration of half-maximal effect
Method in brief: (§2)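 Cell viability, measured as CellTiter-Glo luminescence, was normalized between DMSO and no-cell wells. The cells had been exposed to 8- or 11-point compound dilutions for 72 hr at 37 degree celsius.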

MCC-26 = test: as above; settings: MCC and control cell lines, CellTiter-Glo viability, 72 h; series mostly up to 46 µM
Method in brief: as §2

WaGa = test: as above; settings: MCC and control cell lines, CellTiter-Glo viability, 72 h; series mostly up to 46 µM
Method in brief: as §2

C33A = test: Primary qHTS to identify gynecologic anti-cancer compounds using libraries of approved drugs and bioactive compounds (AID 1345084); settings: Gynecologic cancer cell panel viability, ATPlite luminescence, 48 h; series mostly up to 57.5 µM; note: nearly all actives have a fitted effect of over 55% in size
Method in brief: (§3)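 Five-point cytotoxicity, 48 h drug exposure at 37 C, 5% CO2, on cells seeded 16 h beforehand. ATP content read by ATPlite luminescence.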

HeLa = test: as above; settings: Gynecologic cancer cell panel viability, ATPlite luminescence, 48 h; series mostly up to 57.5 µM
Method in brief: as §3

Hek293T [3] = test: as above; settings: Gynecologic cancer cell panel viability, ATPlite luminescence, 48 h, control line for the selectivity index; series mostly up to 57.5 µM
Method in brief: as §3

JEG-3 = test: as above; settings: Gynecologic cancer cell panel viability, ATPlite luminescence, 48 h; series mostly up to 57.5 µM
Method in brief: as §3

HACAT [4] = test: qHTS assay to identify novel small-molecules to repurpose for Merkel cell carcinoma treatment (AID 1296009); settings: MCC and control cell lines, CellTiter-Glo viability, 72 h; at 44.8 µM (top of the series) unless noted; note: nearly all actives have a fitted effect of over 60% in size; note: potency is the fitted concentration of half-maximal effect
Method in brief: as §2

HEK293T [5] = test: as above; settings: MCC and control cell lines, CellTiter-Glo viability, 72 h; series mostly up to 44.8 µM
Method in brief: as §2

MKL-1 = test: as above; settings: MCC and control cell lines, CellTiter-Glo viability, 72 h; series mostly up to 46 µM
Method in brief: as §2

MKL-2 = test: as above; settings: MCC and control cell lines, CellTiter-Glo viability, 72 h; series mostly up to 46 µM
Method in brief: as §2

UISO = test: as above; settings: MCC and control cell lines, CellTiter-Glo viability, 72 h; series mostly up to 46 µM
Method in brief: as §2

NIH3T3 [6] = test: as above; settings: MCC and control cell lines, CellTiter-Glo viability, 72 h; at 44.8 µM (top of the series) unless noted
Method in brief: as §2

CASKI = test: Primary qHTS to identify gynecologic anti-cancer compounds using libraries of approved drugs and bioactive compounds (AID 1345084); settings: Gynecologic cancer cell panel viability, ATPlite luminescence, 48 h; series mostly up to 57.5 µM; note: nearly all actives have a fitted effect of over 55% in size
Method in brief: as §3

Es-2 = test: as above; settings: Gynecologic cancer cell panel viability, ATPlite luminescence, 48 h; series mostly up to 57.5 µM
Method in brief: as §3
% is set by controls: 0 for no effect and ±100 for the full control effect.

CC(C)(N)c1ccc(-c2nc3ccccc3nc2-c2ccccc2)cc1
inactive: max response (CRL-7250) -8.83% | max response (HaCat [1]) -35.2% and -5.95% | Potency (MCC-13) | Potency (MCC-26) | Potency (C33A) | Potency (HeLa) | Potency (Hek293T [3]) | Potency (JEG-3)
active: Potency (CRL-7250) 0.0743 µM | Potency (HEK293) 0.059 µM | Potency (KB-3-1) 1.87 µM | Potency (NIH3T3 [2]) 25.9 µM | Potency (WaGa) 18.7 µM

COC(=O)C=CC(=O)OC
inactive: max response (CRL-7250) -5.16% | outcome (HEK293) | outcome (HaCat [1]) | max response (KB-3-1) 7.81% | max response (NIH3T3 [2]) -0.0603% | outcome (HACAT [4]) | Potency (HEK293T [5]) | Potency (MCC-13) | Potency (MCC-26) | Potency (MKL-1) | Potency (MKL-2) | Potency (UISO)

NC(=O)c1cccc(-c2cccc(OC(=O)NC3CCCCC3)c2)c1
inactive: outcome (CRL-7250) | max response (HEK293) -9.31% | outcome (HaCat [1]) | max response (KB-3-1) 6.26% | outcome (NIH3T3 [2]) | outcome (HACAT [4]) | Potency (MCC-13) | Potency (MCC-26) | Potency (MKL-1) | Potency (MKL-2) | outcome (NIH3T3 [6]) | Potency (UISO) | Potency (WaGa)

C[C@H](NC(=O)Cc1cc(F)cc(F)c1)C(=O)N[C@H](C(=O)OC(C)(C)C)c1ccccc1
inactive: max response (CRL-7250) -1.21% | max response (HEK293) -28.5% | outcome (HaCat [1]) | max response (KB-3-1) -8.93% | max response (NIH3T3 [2]) -8.45% | outcome (HACAT [4]) | Potency (MCC-13) | Potency (MCC-26) | Potency (MKL-1) | Potency (MKL-2) | Potency (UISO) | Potency (WaGa)

C[C@H](CCC(=O)O)[C@H]1CC[C@H]2[C@@H]3[C@H](O)C[C@@H]4C[C@H](O)CC[C@]4(C)[C@@H]3CC[C@]12C
inactive: max response (CRL-7250) 2.36% | max response (HEK293) -7.11% | outcome (HaCat [1]) | max response (KB-3-1) 1.89% | outcome (NIH3T3 [2]) | outcome (HACAT [4]) | Potency (MCC-13) | Potency (MCC-26) | Potency (MKL-1) | Potency (MKL-2) | outcome (NIH3T3 [6]) | Potency (UISO) | Potency (WaGa)

CC(=O)O[C@H]1C[C@@H]2CC[C@H]3[C@H]4C[C@H]([N+]5(C)CCCCC5)[C@@H](OC(C)=O)[C@@]4(C)CC[C@@H]3[C@@]2(C)C[C@H]1[N+]1(C)CCCCC1
inactive: max response (CRL-7250) 0.398% | max response (HEK293) 0.173% | outcome (HaCat [1]) | outcome (KB-3-1) | max response (NIH3T3 [2]) -1.21% | outcome (HACAT [4]) | Potency (MCC-13) | Potency (MCC-26) | Potency (MKL-1) | Potency (MKL-2) | Potency (UISO) | Potency (WaGa)

Nc1nc(=O)n([C@H]2CSC(CO)O2)cc1F (stereo partly specified)
inactive: max response (CRL-7250) -8.43% | outcome (HEK293) | outcome (HaCat [1]) | max response (KB-3-1) 9.64% | outcome (NIH3T3 [2]) | outcome (HACAT [4]) | Potency (HEK293T [5]) | Potency (MCC-13) | Potency (MCC-26) | Potency (MKL-1) | Potency (MKL-2) | outcome (NIH3T3 [6]) | Potency (UISO) | Potency (WaGa)

N#Cc1cc(NC(=O)Nc2nnc(-c3ccncc3)s2)ccc1-c1cn[nH]c1
inactive: max response (CRL-7250) -3.75% | outcome (HEK293) | outcome (HaCat [1]) | max response (KB-3-1) 0.642% | max response (NIH3T3 [2]) -2.38% | outcome (HACAT [4]) | Potency (HEK293T [5]) | Potency (MCC-13) | Potency (MCC-26) | Potency (MKL-1) | Potency (MKL-2) | Potency (UISO) | Potency (WaGa)

O=C1NC(O)CCN1[C@@H]1O[C@H](CO)[C@H](O)[C@H]1O (stereo partly specified)
inactive: max response (CRL-7250) -71.1% | max response (HEK293) -3.17% | outcome (HaCat [1]) | max response (KB-3-1) -2.55% | max response (NIH3T3 [2]) 1.52% | outcome (HACAT [4]) | Potency (MCC-13) | Potency (MCC-26) | Potency (MKL-1) | Potency (MKL-2) | Potency (UISO) | Potency (WaGa)

CC1(C)O[C@@H]2C[C@H]3[C@@H]4CCC5=CC(=O)C=C[C@]5(C)[C@@H]4[C@@H](O)C[C@]3(C)[C@]2(C(=O)CO)O1
inactive: max response (CRL-7250) -21.1% | outcome (HEK293) | outcome (HaCat [1]) | outcome (KB-3-1) | max response (NIH3T3 [2]) -5.4% | outcome (HACAT [4]) | Potency (HEK293T [5]) | Potency (MCC-13) | Potency (MCC-26) | Potency (MKL-1) | Potency (MKL-2) | Potency (UISO) | Potency (WaGa) | Potency (C33A) | Potency (CASKI) | Potency (Es-2) | Potency (HeLa) | Potency (Hek293T [3]) | Potency (JEG-3)

NC1=N[C@H]2[C@H](CS[C@H]2CCCCC(=O)O)N1
inactive: outcome (CRL-7250) | max response (HEK293) -4.7% | outcome (HaCat [1]) | outcome (KB-3-1) | max response (NIH3T3 [2]) -0.4% | outcome (HACAT [4]) inactive [at 17.4 µM] | Potency (MCC-13) | Potency (MCC-26) | Potency (MKL-1) | Potency (MKL-2) | Potency (UISO) | Potency (WaGa)

Oc1cc2c(cc1O)C1c3ccc(O)c(O)c3OCC1(O)C2 (stereo unspecified)
inactive: max response (CRL-7250) 1.81% | max response (HEK293) 1.47% | outcome (HaCat [1]) | max response (KB-3-1) 7.88% | outcome (NIH3T3 [2]) | outcome (HACAT [4]) | Potency (MCC-13) | Potency (MCC-26) | Potency (MKL-1) | Potency (MKL-2) | outcome (NIH3T3 [6]) | Potency (UISO) | Potency (WaGa)

N#Cc1ccc(COC[C@H]2O[C@@H](n3c(NCc4ccc(Cl)c(Cl)c4)nc4c(N)ncnc43)[C@@H](O)[C@@H]2O)cc1
active: Potency (HEK293) 16.6 µM | Potency (HaCat [1]) 11.8 µM
inactive: max response (CRL-7250) -5.8%
